# Screen size: about 5,500 compounds; about 2,000 (36%) were called active. Another 18% or so got no clear call; they are omitted. The list shows a part of the results. A number with no mark means an inactive call. Rule as the data show it: active = normalized growth mostly below about 0.91 (no sharp cut-off); inconclusive = no clear call, values can overlap the other calls; inactive = mostly above about 0.92.
# Assay: chemical genetic growth profiling, strain panel (AID 1159580);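 also: tested at 20 µM; growth read once vehicle control cultures reached saturation at 30 °C; 1 = growth at the plate median or of vehicle wells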
# Conditions: S. cerevisiae deletion strains, growth OD
# [1] = locus YAL013W, strain DEP1, stronger effect = lower value
# [2] = locus YBR229C, strain ROT2, stronger effect = lower value
# [3] = locus YDL101C, strain DUN1, stronger effect = lower value
# [4] = locus YDL134C, strain PPH21, stronger effect = lower value
# [5] = locus YDR150W, strain NUM1, stronger effect = lower value
# [6] = locus YEL061C, strain CIN8, stronger effect = lower value
# [7] = locus YGR078C, strain PAC10, stronger effect = lower value
# [8] = locus YGR229C, strain SMI1, stronger effect = lower value
# [9] = locus YHR030C, strain SLT2, stronger effect = lower value
# [10] = locus YHR087W, strain rtc3, stronger effect = lower value
# [11] = locus YJR043C, strain POL32, stronger effect = lower value
# [12] = locus YJR075W, strain HOC1, stronger effect = lower value
# [13] = locus YLR039C, strain RIC1, stronger effect = lower value
# [14] = locus YLR058C, strain SHM2 (second series), stronger effect = lower value
# [15] = locus YLR085C, strain ARP6, stronger effect = lower value
# [16] = locus YLR262C, strain YPT6, stronger effect = lower value
# [17] = locus YML094W, strain GIM5, stronger effect = lower value
# [18] = locus YMR219W, strain ESC1, stronger effect = lower value
# [19] = locus YMR263W, strain SAP30, stronger effect = lower value
# [20] = locus YNL153C, strain GIM3, stronger effect = lower value
# [21] = locus YNL298W, strain CLA4 (second series), stronger effect = lower value
# [22] = locus YNL322C, strain KRE1, stronger effect = lower value
# [23] = locus YNR030W, strain Alg12, stronger effect = lower value
# [24] = locus YPL055C, strain LGE1, stronger effect = lower value
# [25] = locus YPL241C, strain CIN2, stronger effect = lower value
# [26] = locus YPR135W, strain CTF4, stronger effect = lower value
structure (smiles),measurement,setting,value
COc1ccc(/C=N\NC(=O)CC#N)cc1OC,normalized growth,[1],1
same,normalized growth,[2],1
same,normalized growth,[3],1.04
same,normalized growth,[4],0.999
same,normalized growth,[5],1.04
same,normalized growth,[6],0.985
same,normalized growth,[7],0.998
same,normalized growth,[8],1
same,normalized growth,[9],1.05
same,normalized growth,[10],0.996
same,normalized growth,[11],1.01
same,normalized growth,[12],1.01
same,normalized growth,"locus YKL190W, strain CNB1, stronger effect = lower value",1
same,normalized growth,[13],1
same,normalized growth,[14],1.04
same,normalized growth,[15],0.957
same,normalized growth,[16],1.01
same,normalized growth,[17],0.998
same,normalized growth,[18],0.997
same,normalized growth,[19],1.04
same,normalized growth,"locus YNL128W, strain TEP1, stronger effect = lower value",1.01
same,normalized growth,[20],1.03
same,normalized growth,[21],1.02
same,normalized growth,[22],1
same,normalized growth,[23],0.998
same,normalized growth,[24],1.15
same,normalized growth,[25],1.01
same,normalized growth,[26],1.29
COc1ccc(/C(C#N)=C/c2ccc(OC)c(OC)c2)cc1,normalized growth,[1],0.953
same,normalized growth,[2],0.98
same,normalized growth,[3],0.985
same,normalized growth,[4],0.949
same,normalized growth,[5],0.951
same,normalized growth,[6],0.961
same,normalized growth,[7],0.968
same,normalized growth,[8],0.972
same,normalized growth,[9],0.548 (active)
same,normalized growth,[10],0.962
same,normalized growth,"locus YJL187C, strain SWE1, stronger effect = lower value",1
same,normalized growth,[11],0.964
same,normalized growth,[12],0.95
same,normalized growth,[13],0.717 (active)
same,normalized growth,[14],0.998
same,normalized growth,[15],0.768 (active)
same,normalized growth,[16],0.741 (active)
same,normalized growth,[17],0.933
same,normalized growth,[18],0.998
same,normalized growth,[19],0.953
same,normalized growth,[20],0.969
same,normalized growth,[21],0.936
same,normalized growth,[22],0.994
same,normalized growth,[23],0.925
same,normalized growth,[24],0.9
same,normalized growth,[25],0.933
same,normalized growth,[26],0.698

# Source: PubChem BioAssay AID1159580 (chemical genetic matrix, 2015)
